Bioassay records: PubChem BioAssay, National Center for Advancing Translational Sciences (NCATS)
D1 ag – Allosteric Agonists of the Human D1 Dopamine Receptor: qHTS; HEK293 T-REx D1 cells, calcium flux, agonist mode; activation, % at 2 µM; actives 1% (n = 360,000)
Target sequence (P21728 whole entry, looked up): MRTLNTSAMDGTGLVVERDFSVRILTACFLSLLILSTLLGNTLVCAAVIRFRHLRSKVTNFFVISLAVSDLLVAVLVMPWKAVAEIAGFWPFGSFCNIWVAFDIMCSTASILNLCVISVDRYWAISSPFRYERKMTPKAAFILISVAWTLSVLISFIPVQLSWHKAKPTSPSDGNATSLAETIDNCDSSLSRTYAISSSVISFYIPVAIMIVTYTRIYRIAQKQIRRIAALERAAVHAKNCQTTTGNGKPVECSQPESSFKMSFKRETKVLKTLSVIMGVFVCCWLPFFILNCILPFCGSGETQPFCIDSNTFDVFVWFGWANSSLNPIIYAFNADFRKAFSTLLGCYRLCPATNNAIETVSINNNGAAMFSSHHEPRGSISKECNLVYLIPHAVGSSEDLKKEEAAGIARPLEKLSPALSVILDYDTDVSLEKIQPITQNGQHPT
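Inducible HEK293 T-REx D1 cells, force-coupled to calcium signalling, were plated at 4000 cells/well with tetracycline and held overnight at 30 C. After no-wash calcium dye loading, compound-evoked calcium rise over 180 s flagged agonists.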
TRHR PAM – qHTS for Small Molecule Agonists and Allosteric Enhancers of Human TRH Receptor: Primary Screen for Enhancers; AID 493056, 2011; TRHR cells, fluo-8 calcium fluorescence, EC20 TRH enhancement; Thyrotropin-releasing hormone receptor (Homo sapiens), P34981; actives 0.66% (n = 360,000); enhancement, % at 2 µM; in the data active = enhancement above about 30%
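TRHR-expressing cells loaded with fluo-8 calcium dye were read kinetically (ex 480/em 530) during compound addition, then stimulated with an EC20 of TRH (10 nM final). Enhancement of the Gq-mediated intracellular calcium response was scored.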
D1 potentiator – Potentiators of Human D1 Dopamine Receptor: qHTS; D(1A) dopamine receptor (Homo sapiens), P21728; HEK293 TREx D1 cells, calcium flux, dopamine EC20 potentiation; potentiation, % at 10 µM; actives 0.036% (n = 360,000); AID 504651, 2011; in the data active = potentiation above about 30%
D1 antag – Antagonist of Human D 1 Dopamine Receptor: qHTS; D(1A) dopamine receptor (Homo sapiens), P21728; HEK293 TREx D1 cells, calcium flux, dopamine EC80; stronger effect = lower value; activity change, negative = inhibition, % at 10 µM; actives 3.2% (n = 360,000); in the data active = activity change below about -30%
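Allosteric or orthosteric antagonism assessed as attenuation of the calcium response to EC80 dopamine, added 180 s after compound, in induced HEK293 Trex D1 cells loaded with no-wash calcium dye.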
TRHR agonist – qHTS for Small Molecule Agonists and Allosteric Enhancers of Human TRH Receptor: Primary Screen for Agonists | Thyrotropin-releasing hormone receptor (Homo sapiens), P34981 | TRHR cells, calcium flux fluo-8, FDSS agonist mode | activation, % at 2 µM | actives 0.18% (n = 360,000) | AID 493084, 2011
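Agonist-mode FDSS calcium read (Ex 480/Em 530, 1 s cycles) in 1536-well TRHR cells with fluo-8 dye, after 10-cycle baseline and 23 nL compound addition; TRH at EC20 (10 nM final) added afterwards for the enhancer phase.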
A number is an active result; i = inactive; nt = no result shown. This is a sample that favours compounds with a hit; in the whole collection about 4.6% have one here. Cut-off read from the data, not from the text of the source, unless noted: active = activation above about 30%; inactive = the rest.

SMILES	D1 ag	TRHR PAM	D1 potentiator	D1 antag	TRHR agonist
N#C/C(=C/c1ccc(-c2ccccc2[N+](=O)[O-])o1)C(N)=O	i	i	i	-41	i
CCCCOP(=O)(OCCCC)C(O)c1ccc(N(C)C)cc1 (stereo unspecified)	i	i	i	-37	i
CCn1c(=O)n(CC2CCC(C(=O)NC(C)C)CC2)c(=O)c2sccc21 (stereo unspecified)	i	i	i	i	i
O=C(N=C1SC2CS(=O)(=O)CC2N1c1cccc(Cl)c1)C1CCCO1 (stereo unspecified)	i	i	i	i	i
CCO[C@@H]1OC(C(=O)NC2CC2)=C[C@H](c2ccc(Br)cc2)[C@H]1CCCO	i	i	i	i	i
CN(C)CCNS(=O)(=O)c1ccc(N2CCc3ccccc32)c([N+](=O)[O-])c1	64	i	i	i	i
CCOc1ccc(CC(=O)NCCc2sc3nc(-c4ccc(OC)cc4)nn3c2C)cc1	i	i	i	nt	i
Cc1cc(-c2ccc(C)c(S(=O)(=O)NCCN3CCC(C)CC3)c2)on1	i	i	i	i	i
O=C(N/N=C/c1ccc([N+](=O)[O-])cc1)c1ccc(NS(=O)(=O)c2cccs2)cc1	i	i	i	i	i
O=C(O)Cc1sc(Nc2ccc(Cl)cc2)nc1-c1cccs1	i	i	i	i	i
COc1ccc(CCNC(=O)c2ccc3c(c2)NC(=O)CS3)cc1OC	i	i	i	-33	i
O=C(NCc1ccc(F)cc1)c1cccc2c1C(=O)c1ccc(N3CCOCC3)cc1S2(=O)=O	42	i	i	nt	i
CC(=O)c1ccc(-n2c(C)c(C(C)=O)c3cc(O)ccc32)cc1	i	i	i	i	i
O=C(NCc1ccccc1Cl)NCc1ccccc1Cl	i	i	i	i	i
CCOc1ccc(C(=O)NCCN2CCCCC2)c(OCC)c1	i	i	i	i	i
CCCCn1c(O)c(N=Nc2ccccc2O)c2ccccc21	30.1	i	i	i	i
CCCCCCc1cc2cc(S(=O)(=O)c3ccc(C)cc3)c(=O)oc2cc1O	i	47	i	i	i
COC(=O)c1csc2c(C(F)(F)F)cc(N3CCN(C(=O)Nc4ccccc4)CC3)nc12	i	i	i	i	i
CCOC(=O)Cn1c(=O)oc2cc(S(=O)(=O)N3CCN(c4ccc(C(C)=O)cc4)CC3)ccc21	i	i	i	-43	i
O=C(O)CSc1nnc(-c2cc3ccccc3o2)n1-c1ccccc1	i	i	i	i	i
CCC(C)NC(=O)CSc1nc2ccccc2c(=O)n1Cc1ccc(OC)cc1 (stereo unspecified)	i	32	i	i	i
CCN(CC)c1cc2c(cc1F)c(=O)c(S(=O)(=O)c1ccccc1)cn2C	i	i	i	i	i
CC1(C)C(c2ccc(Cl)cc2)=[N+]([O-])C2(CCCC/C2=N\O)N1O (stereo unspecified)	i	i	i	-87	i
Cc1ccc(NC(=O)Cn2c(=O)n(CC3CCC(C(=O)NC(C)C)CC3)c(=O)c3sccc32)cc1 (stereo unspecified)	i	i	i	-44.1	i
CCn1c(SCC(=O)Nc2cc(C)on2)nnc1-c1ccc(C)cc1	i	i	i	i	i
SMILES	D1 ag	TRHR PAM	D1 potentiator	D1 antag	TRHR agonist
CCOC(=O)C1CCN(S(=O)(=O)Cc2ccccc2)CC1	i	i	i	i	i
CS(=O)(=O)N(Cc1ccccc1)c1ccc(C(=O)Nc2ccccc2C(=O)O)cc1	i	i	i	i	i
CCC(=O)N1CCN(c2ccc(NC(=O)COc3ccccc3Cl)cc2)CC1	i	i	i	i	i
O=C1/C(=C/C=C/c2ccccc2)Oc2c1ccc(O)c2CN1CCN(CCO)CC1	i	i	i	i	i
Cn1nc(C(=O)NCc2ccccc2)c2ccccc2c1=O	i	i	i	i	i
CC(=O)Nc1ccc(NC(=O)CCC(=O)OCC(=O)c2cccc([N+](=O)[O-])c2)cc1	i	i	i	-67	i
O=[N+]([O-])c1ccccc1S(=O)(=O)N1CCN(S(=O)(=O)c2ccc3c(c2)OCCO3)CC1	i	i	i	-31	i
COc1ccc(CCN(C)C(=O)CSc2nccn2C)cc1OC	i	i	i	i	i
O=C(COc1cccc(Cl)c1)Nc1ccc(N2CCOCC2)cc1	i	i	i	-37	i
Cn1nc(-c2ccc(Cl)cc2)cc1NC(=O)CCCC(=O)O	i	i	i	i	i
COc1ccc(-c2cc(C(=O)NCCc3ccccc3)c3cc(C(C)C)ccc3n2)cc1	i	i	i	i	i
CCCNC(=S)Nc1ccc2nc(-c3ccccn3)c(-c3ccccn3)nc2c1	i	i	i	-37	i
CC(=O)n1nc(-c2ccccc2)nc1NCc1ccc(N(C)C)cc1	i	39	i	i	i
Cc1sc2ncnc(NC(C)C(=O)O)c2c1C (stereo unspecified)	i	i	i	i	i
CC1CCN(S(=O)(=O)c2ccc(S(=O)(=O)NCC3COCCO3)cc2)CC1 (stereo unspecified)	i	i	i	i	i
COc1ccc(Nc2cc(C(=O)NCCCN(C)Cc3ccccc3)c3ccccc3n2)cc1	43	i	i	-46	i
CC(=O)c1c(C)n(-c2ccc(Cl)cc2)c2ccc(O)cc12	i	38.9	i	i	i
O=C(Nc1ccc2c(c1)OCO2)C1CCCCC1	i	i	i	i	i
CC(NCCCOc1cccc2ccccc12)c1ccccc1 (stereo unspecified)	39	i	i	i	i
Cc1nn(C)cc1S(=O)(=O)Nc1ccc(F)c(F)c1	i	i	i	i	i
O=C(c1cccs1)N1CCCc2cc(NS(=O)(=O)c3ccc(Br)cc3)ccc21	i	i	i	-40	i
O=C(Nc1ccc2c(c1)CCCN2C(=O)c1cccs1)c1cccc(F)c1	i	i	i	-36	i
Cc1ccc2onc(CC(=O)Nc3ccc(C(C)C)cc3)c2c1	i	i	i	-74	i
CCn1c(C)nc2cc(S(=O)(=O)C(F)(F)F)ccc21	i	i	i	i	i
Cc1nn(-c2ccc(F)cc2F)c2c1-c1nc(N3CCCC3)ncc1CC2	i	i	i	-42	i
SMILES	D1 ag	TRHR PAM	D1 potentiator	D1 antag	TRHR agonist
Cc1ccc(S(=O)(=O)NC(C)C(=O)OCC(=O)N(C)c2ccccc2)cc1 (stereo unspecified)	i	i	i	-31	i
NNc1nc(Nc2ccccc2)nc(Nc2ccccc2)n1	i	i	i	-30	i
O=C(O)C(c1ccccc1)N1C(=O)/C(=C\c2ccc(O)c(O)c2)SC1=S (stereo unspecified)	i	i	i	i	31.7
COc1ccc(CCC(=O)NCc2ccc3c(c2)CCN3C(=O)c2ccc(Cl)cc2)cc1	i	i	i	-35	i
COc1ccc(CN2CCC(Oc3cc(C(=O)NC4CC4)ccc3OC)CC2)c(O)c1	i	i	i	-77	i
CN1CCN(S(=O)(=O)c2ccc(N3CCN(c4ccccc4Cl)CC3)nc2)CC1	i	i	i	i	i
